In PubChem BioAssay AID1845 (The Scripps Research Institute Molecular Screening Center, 2009) one finds inhibition data, which are given here for 89 compounds.

Molecules are shown by their SMILES. Hit rate of the full screen: of about 290,000 compounds, about 490 (0.17%) were called active. The sample as a whole holds a higher share of actives than the screen did. Unmarked numbers belong to inactive results. No stated cut-off is given here; in the data, active means inhibition above about 37%; inactive means the rest.

The experiment can be described thus: compounds displacing fluorescent DNA intercalator, primary screen, artefact control for HCV NS3 helicase inhibitor project, biochemical, FID fluorescence (AID 1845).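 Further: 0% = vehicle and 100% = reference compound; higher means more ethidium bromide displaced from hairpin DNA.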 The following applies: DNA fluorescent intercalator displacement, at 7.9 µM, hits give high values.
By inhibition is commonly meant the change of the read-out against control, counted positive when it falls. Take `CCC1OC(c2ccc([N+](=O)[O-])cc2)=Nc2ccccc21` (centres undefined): the inhibition was 0.06%. `COC(=O)c1c(NC(=O)C(=O)N2CCCCC2)sc2c1CC(C)(C)OC2`: the inhibition is -42.8%. Consider `COc1ccccc1/C=N/Nc1nc(C)c(C(C)=O)s1`, for which the inhibition is -19.2%. Turning to `COc1ccc(OC)c(C(C)NC(=S)Nc2ccc(S(=O)(=O)Nc3ncccn3)cc2)c1` (centres undefined), the inhibition was -59.4%. The figure for `CCCCCCc1cc2cc(-c3nnc(-c4cccc(OC)c4)o3)c(=O)oc2cc1O` is 0.28%; for `COc1ccc(N2CCN(S(=O)(=O)c3cc(Br)cnc3N)CC2)cc1` it is -2.88%. To `CC(CCc1ccc(O)cc1)NCc1ccc(Cl)cc1Cl` (centres undefined) belongs 12.2%. In the case of `C#CCOCCOCCOCCNc1nc(N2CCN(C(=O)[C@H](CCC(=O)O)n3cc(C(N)CO)nn3)CC2)nc(N2CCN(C(=O)[C@H](Cc3ccc(O)cc3)n3cc(C(N)[C@H](C)CC)nn3)CC2)n1` (some centres undefined), the inhibition is 6.75%. As to `O=C1c2ccccc2C(=O)c2c1cccc2N1CCN(CCO)CC1`, the inhibition is 53.2% (active). The figure for `O=C(N/N=C/c1cccc(Br)c1)c1ccc(N2CCCC2=O)cc1` is -27.4%. To `COc1ccc(NC(=O)CN2C(=O)COc3ccc(S(=O)(=O)N4CCOCC4)cc32)c(OC)c1` belongs -13.3%; to `CC(=O)Nc1ccc(NC(=O)COc2ncnc3ccccc23)cc1`, -0.17%. The figure for `CCC(C)(C)NC(=O)C(c1cccc(OC)c1OC)N(CC(C)C)C(=O)CCC(=O)Nc1cc(C)on1` (centres undefined) is -44.5%; for `CCOC(=O)C(NS(=O)(=O)c1ccc(C)cc1)(C(F)(F)F)P(=O)(OCC(C)C)OCC(C)C` (centres undefined) it is -11.5%; for `O=C(O)c1ccc2c(=O)n3c(nc2c1)/C(=C/c1ccc(Cl)c([N+](=O)[O-])c1)CC3` it is -14.2%.

For `CCN(CC(=O)NCc1cccs1)C(=O)c1cccc(S(=O)(=O)Nc2ccccc2OC)c1`, the inhibition is -11.7%. For `O=C(NC1CCCCC1)C1CCC(CNS(=O)(=O)c2ccccc2)CC1` (centres undefined), the inhibition is -36.5%. The figure for `CC(=O)c1sc(N/N=C/c2ccc(C(C)C)cc2)nc1C` is 4.61%. To `NC(=O)C1CCN(Cc2nc3c(Br)cc(Br)cc3c(=O)[nH]2)CC1` belongs -3.04%; to `Cn1c(=N)n(CC(O)c2ccccc2)c2ccccc21` (centres undefined), 2.17%; to `CCC(C(=O)NCCC(C)C)N(Cc1ccccc1Cl)C(=O)c1snc(C(N)=O)c1N` (centres undefined), -29.9%. The figure for `N#C/C(=C\c1ccc(-c2cccc([N+](=O)[O-])c2)o1)C(=O)NCCN1CCOCC1` is 6.61%. With `CCN(CC)c1ccc(NC(=O)CN2CCN(c3ccccn3)CC2)cc1`, the inhibition was -17.6%. To `Cc1ccc2c(c1)N(CC(=O)N1CCC(O)CC1)C(=O)CO2` belongs -5.64%.

On to `CCCCc1nc(SCC(=O)Nc2nnc(C(C)C)s2)n[nH]1`, for which the inhibition is -16.5%. The figure for `Cc1cccc(OCC(O)Cn2c(=N)n(CCN3CCOCC3)c3ccccc32)c1` (centres undefined) is 18.2%; for `COc1ccc(CSc2nnnn2-c2ccc(O)cc2)cc1F` it is -6.37%; for `COc1cccc(N(CC(=O)NC2CCCC2)C(=O)CCCC(=O)Nc2ccccn2)c1` it is -30.3%.

With `COc1ccc(NC(=O)NNC(=O)COc2cc(C)c(Cl)c(C)c2)c(OC)c1`, the inhibition is -28%. The figure for `O=C1c2ccccc2C(=O)c2c1cccc2N1CCN(Cc2ccccc2)CC1` is 8.12%. With `COc1ccc(OC)c(NC(=O)CN(Cc2ccc(Cl)cc2)S(C)(=O)=O)c1`, the inhibition was -26.1%. To `O=C(/C=C/c1ccc([N+](=O)[O-])o1)NNC(=O)c1ccc(F)cc1` belongs -4.43%. The figure for `COc1cccc(NC(=O)Cn2cnc3sc(C)c(S(=O)(=O)N4CCN(C)CC4)c3c2=O)c1` is 26.6%. The figure for `O=C(Cc1ccc(Cl)cc1)NC1CCS(=O)(=O)C1` (centres undefined) is -2.95%; for `COCCNC(=O)c1ccc(S(=O)(=O)c2ccc(Cl)cc2)c(NC(C)=O)c1` it is 0.74%.

Regarding `O=CN1CCN(C(=O)c2ccc3c(c2)OCO3)CC1`, the inhibition is -1.4%. The figure for `Cc1c(Cl)cccc1NC(=O)NCCCN1CCCC1=O` is -5.46%; for `O=C(NCCN1CCOCC1)c1cc(-c2cccs2)nc2ccccc12` it is 3.9%. The figure for `Cc1cc(C)c2c(Cn3ccnc3)cc(=O)oc2c1` is -1.43%.

As for `COCCCN1C(=O)C(=O)/C(=C(/O)c2ccc(S(=O)(=O)N3CCOCC3)cc2)C1c1ccc(F)cc1` (centres undefined), the inhibition is -50.7%. Regarding `COc1ccc(-c2noc(C(C)NS(=O)(=O)c3ccc(NC(C)=O)cc3)n2)cc1` (centres undefined), the inhibition was -8%. The figure for `O=C(CNC(=O)OCc1ccccc1)NC1CCCCNC1=O` (centres undefined) is 0.17%; for `O=C(c1ccc(Cn2cc([N+](=O)[O-])cn2)o1)N1CCCC1` it is -4.09%; for `O=C(O)CC(c1ccccc1F)N1Cc2ccccc2C1=O` (centres undefined) it is -5.32%. The figure for `O=C(Nc1ccccc1)c1ccc2c(c1)OCCCO2` is -4.42%; for `C/C(=N/OC(=O)c1ccc(Br)cc1)c1ccc(C)cc1` it is -5.35%; for `CC(NC(=O)CNC(=O)Cc1cccc2ccccc12)c1ccc(S(N)(=O)=O)cc1` (centres undefined) it is -27.1%. The figure for `COc1ccccc1NC(=O)CCC(=O)OC(C)C(=O)c1ccccc1` (centres undefined) is -17.2%; for `Cn1c(=O)n(C)c2cc(S(=O)(=O)Nc3ccc(F)cc3)ccc21` it is -0.97%; for `CCOc1ccc(NC(=O)C(C)N2C(=O)c3ccccc3C2=O)cc1` (centres undefined) it is -4.96%. Regarding `CCCNC(=O)c1cnc(-c2ccccc2)nc1-c1ccccc1`, the inhibition was -20.5%. Turning to `CC(=O)c1cc(CN2CCC(n3nccc3NC(=O)c3ccccc3Cl)CC2)cs1`, the inhibition was -5.43%. The figure for `CCN(CC)CCCNC(=O)Cn1cnc2sc(C)c(S(=O)(=O)N3CCN(c4ncccn4)CC3)c2c1=O` is 26.1%; for `CCN(CC(=O)Nc1ccccc1OC)C(=O)Cn1cnc2ccccc2c1=O` it is -5.22%; for `O=C1NC(c2ccc(-c3ccccc3[N+](=O)[O-])o2)C(C(=O)c2ccc(Cl)cc2)C(O)(C(F)(F)F)N1` (centres undefined) it is -16.8%. In the case of `CC(C)C[C@H](NC(=O)C1CCC(CNC(=O)[C@@H]2CCCN2C(=O)OC(C)(C)C)CC1)C(=O)O` (some centres undefined), the inhibition is -30.2%. To `CN(C)c1nc(Nc2ccc(Cl)c(Cl)c2)nc(N(C)C)n1` belongs -4.12%; to `O=C(CCN1C(=O)[C@H]2CC=CC[C@H]2C1=O)NCc1nc(-c2ccccc2)no1`, -33.7%; to `COc1cccc(CNc2nc(C(F)(F)F)nc3ccccc23)c1`, -5.57%. As to `CC(C)c1cc(C(=O)N/N=C/C(Br)=C/c2ccccc2)n[nH]1`, the inhibition was -26.4%. The figure for `Cc1cc(=O)oc2c3c(cc(OCC(=O)NCCC(=O)N[C@@H](C)C(=O)O)c12)OC(C)(C)CC3` is -35.5%. To `O=C(CNC(=O)[C@@H]1Cc2ccccc2CN1)NC1CCCCC1` belongs 0.62%. To `OCCNc1nc(Nc2ccc(Cl)c(Cl)c2)nc2ccccc12` belongs 40.6% (active); to `O=C(NCCN1CCN(C(=O)c2cccc([N+](=O)[O-])c2)CC1)C(=O)NCc1ccc(Cl)cc1`, -23.5%.

Consider `OC(CN=c1sc2ccccc2n1CC(O)COc1ccccc1)COc1ccccc1` (centres undefined), for which the inhibition is -11.1%. The figure for `C#CCOCCOCCOCCNc1nc(N2CCN(C(=O)[C@H](C(C)C)n3cc(CCO)nn3)CC2)nc(N2CCN(C(=O)[C@H]([C@@H](C)CC)n3cc(CCCN=C(N)N)nn3)CC2)n1` is 21.4%; for `COc1ccccc1N(CC(=O)Nc1ccccc1C(=O)N1CCCC1)S(C)(=O)=O` it is -10.3%. `Cc1ccccc1OCC(=O)Nc1nnc(S(=O)(=O)N2CCCC2)s1`: the inhibition was -35.4%. The figure for `O=C(Cn1ccc2cc(S(=O)(=O)N3CCCC3)ccc21)NCc1ccccc1` is -16.4%; for `CC[n+]1cc(C)ccc1/C=C/c1ccc(N(C)C)cc1` it is -33.2%. The figure for `O=C(c1ccc[nH]c1=S)N1CCN(S(=O)(=O)c2ccc(Br)cc2Cl)CC1` is -16.3%. On to `C#CCOCCOCCOCCNc1nc(N2CCN(C(=O)[C@H](CCCCN)n3cc([C@@H](N)C(C)CC)nn3)CC2)nc(N2CCN(C(=O)[C@H](Cc3ccc(O)cc3)n3cc([C@@H](N)C(C)CC)nn3)CC2)n1` (some centres undefined), for which the inhibition was 55.6% (active). To `OCCN1CCN(c2nnc(-c3ccccc3)c3ccccc23)CC1` belongs -5.67%. Take `Cc1cc(OCC(=O)N2CCN(c3ncccn3)CC2)ccc1Cl`: the inhibition is -46.1%. Consider `CC(C)[C@@H](NC(=O)OC(C)(C)C)C(=O)NCC1CCC(C(=O)N[C@@H](Cc2ccccc2)C(=O)O)CC1` (some centres undefined), for which the inhibition is -37.5%. The figure for `CSc1ncc(C(=O)Nc2ccc(C)cc2C)c(C)n1` is -12.3%; for `CC(C)(C)OC(=O)CNC(=O)c1[nH]cnc1C(=O)N[C@@H](Cc1ccccc1)C(=O)OCc1ccccc1` it is -34.4%; for `CN1CCN(CCCNC(=O)c2ccc(/C=C3\Oc4ccccc4N(Cc4ccc(Cl)cc4)C3=O)cc2)CC1` it is 40.6% (active). To `Cc1ccc(S(=O)(=O)NC2CCCCCC2)cc1C(N)=O` belongs -7.28%; to `O=S1(=O)N=C(N(CCO)/N=C/c2ccccc2F)c2ccccc21`, -16.3%; to `CN(C)C(=O)CCC(=O)N1CCCCC1C(=O)Nc1ccc(Oc2ccccc2F)cc1` (centres undefined), -34%. To `Cc1cc(C)c2nc3nc(C)cc(C)c3c(N)c2c1` belongs 62.7% (active); to `COc1ccc(S(=O)(=O)NNC(=O)Nc2ccc(C)cc2)c(OC)c1`, -10.4%.

As for `COC(=O)c1ccc(/C=N/NC(=O)C(=O)N2CCCCCC2)cc1`, the inhibition was -24.6%. The figure for `COc1ccc(NC(=O)CSc2nc3ccccc3c(=O)n2C)cc1` is -13.4%; for `Cc1ccn(CCC(=O)N2c3ccccc3CC2C)n1` (centres undefined) it is -9.3%; for `O=C(N/N=C/c1ccc(OCC2COCCO2)cc1)c1ccc(Br)cc1` (centres undefined) it is -19.9%. To `O=C(/C=C/c1ccco1)NC(=S)Nc1ccccc1Br` belongs -8.41%. To `CN(CCO)S(=O)(=O)c1ccc2c(c1)C(=O)c1cc(S(=O)(=O)N(C)CCO)ccc1-2` belongs 0.99%.
